Results filed as inconclusive are left out. A structure can be active in one record and inactive in another. Active and inactive are the calls of the source. Unless noted, calls follow the shape of the dose curve; as a rule, active = well fitted curve in the direction sought with a large enough effect; inconclusive = small, poorly fitted or top-dose-only effect, or another doubt; inactive = no such curve, though single readings can be large; an effect the other way counts as inactive or inconclusive.
Experiments:
[1] = Cell Viability - LYMP2-009 (AID 968); also: potency is read from the fitted curve at half-maximal effect; nearly all actives have a fitted effect of over 55% in size
[2] = Cell Viability - LYMP2-011 (AID 969); also: potency is read from the fitted curve at half-maximal effect; nearly all actives have a fitted effect of over 60% in size
Method in brief: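 In this qHTS cytotoxicity format, compounds are tested across concentrations on human lymphoblastoid cells in complete medium for 24 hours at 37 C. Viability is taken as cellular ATP measured by luciferase luminescence.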

[3] = Cell Viability - LYMP2-013 (AID 970); also: potency is read from the fitted curve at half-maximal effect; nearly all actives have a fitted effect of over 55% in size
Method in brief: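 Cytotoxicity is scored as a concentration-dependent drop in intracellular ATP in human lymphoblastoid cells after 24 hr compound exposure at 37 C. ATP is quantified by luciferase luminescence, and AC50 values come from Hill-equation modeling.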

[4] = Cell Viability - LYMP2-015 (AID 971); also: potency is read from the fitted curve at half-maximal effect; nearly all actives have a fitted effect of over 55% in size
Method in brief: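 Cells are seeded at 2500 per well and incubated 5 hr at 37 C. Compounds are added across a concentration series for 24 hr at 37 C. CellTiter-Glo is added, and luminescence is read after 30 min at room temperature.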

[5] = Cell Viability - LYMP2-017 (AID 972); also: potency is read from the fitted curve at half-maximal effect; nearly all actives have a fitted effect of over 55% in size
Method in brief: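 Cytotoxicity is scored as a concentration-dependent drop in cellular ATP in a human lymphoblastoid line after 24 hr treatment at 37 C. Values are AC50s from Hill-equation modelling.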

[6] = Cell Viability - LYMP2-021 (AID 974)
Method in brief: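 Loss of cellular ATP, measured with a luciferase-based CellTiter-Glo readout, serves as the toxicity signal in human lymphoblastoid cells treated for 24 hours at 37 C. Potency is reported as AC50 from a standard Hill model.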

[7] = Cell Viability - LYMP2-023 (AID 975)
Method in brief: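 Steps: seed 2500 human lymphoblastoid cells per well, incubate 5 hr at 37 C, add compound for 24 hr at 37 C, add CellTiter-Glo, hold 30 min at room temperature, read luminescence. AC50 derived by Hill modelling.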

[8] = Cell Viability - LYMP2-025 (AID 976); also: potency is read from the fitted curve at half-maximal effect
Method in brief: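 Acute cytotoxicity is scored as a concentration-dependent fall in intracellular ATP, measured by luciferase luminescence, in human lymphoblastoid LYMP2-025 cells exposed to compound for 24 hours at 37 C. AC50 values come from standard Hill fits.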

[9] = Cell Viability - LYMP2-006 (AID 978); also: potency is read from the fitted curve at half-maximal effect; nearly all actives have a fitted effect of over 60% in size
Method in brief: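 Cells are seeded at 2500 per well and rested 5 hr at 37 C. Compounds are added across a concentration series for 24 hr at 37 C, after which ATP is quantified by luciferase luminescence.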

[10] = Cell Viability - LYMP2-007 (AID 979);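 also: potency is read from the fitted curve at half-maximal effect; cells exposed to compound for 24 h before reading; nearly all actives have a fitted effect of over 60% in size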
Method in brief: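 Cells are seeded at 2500 per well and rested 5 hr. Compounds are then added over a concentration series for 24 hr at 37 C. CellTiter-Glo is added for 30 min at room temperature before luminescence reading.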

[11] = Cell Viability - LYMP2-008 (AID 980); also: potency is read from the fitted curve at half-maximal effect; nearly all actives have a fitted effect of over 60% in size
Method in brief: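 Cells seeded at 2500/well and rested 5 hr at 37 C; compounds added over a concentration range and incubated 24 hr at 37 C; CellTiter-Glo added, 30 min at room temperature; luminescence read and AC50 fitted with Hill model.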

[12] = Cell Viability - LYMP2-010 (AID 981)
Method in brief: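 Steps: seed 2500 LYMP2-010 cells per well; incubate 5 hr at 37 C; add compound; incubate 24 hr at 37 C; add CellTiter-Glo, wait 30 min at room temperature; read luminescence. Concentration-response fitted to Hill equation for AC50.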

[13] = Cell Viability - LYMP2-012 (AID 982)
[14] = Cell Viability - LYMP2-014 (AID 983); also: potency is read from the fitted curve at half-maximal effect; nearly all actives have a fitted effect of over 50% in size
Method in brief: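 Cells are plated at 2500/well and left 5 hr at 37 C. Compounds are added across a concentration range and incubated 24 hr at 37 C in complete medium. CellTiter-Glo is added, and luminescence is read after 30 min at room temperature.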

[15] = Cell Viability - LYMP2-016 (AID 984)
Method in brief: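 Cells were seeded at 2500 per well and rested 5 hr before a 24 hr compound exposure at 37 C. Viability was then gauged as cellular ATP by luciferase luminescence, with AC50 values fitted to the Hill equation.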

[16] = Cell Viability - LYMP2-018 (AID 985); also: potency is read from the fitted curve at half-maximal effect; nearly all actives have a fitted effect of over 50% in size
Method in brief: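 Seed 2500 lymphoblastoid cells per well, incubate 5 hr at 37 C, add compound and incubate 24 hr at 37 C, add CellTiter-Glo, wait 30 min at room temperature, then read luminescence.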

[17] = Cell Viability - LYMP2-020 (AID 986)
Method in brief: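 Seed 2500 cells per well and incubate 5 hr at 37 C. Add compounds at a concentration series and incubate 24 hr at 37 C. Add CellTiter-Glo, wait 30 min at RT, read luminescence, and fit a Hill curve for AC50.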

[18] = Cell Viability - LYMP2-022 (AID 987)
Method in brief: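 Cells were seeded at 2500 per well, rested 5 hr at 37 C, and treated with titrated compounds for 24 hr at 37 C. Cellular ATP was then quantified by luciferase luminescence, and AC50 values were derived from Hill-modelled concentration-response curves.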

[19] = Cell Viability - LYMP2-024 (AID 988)
Method in brief: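 qHTS cytotoxicity, human lymphoblastoid line, complete medium; 24 h cpd treatment, 37 C; CellTiter-Glo ATP luminescence readout; tetraoctylammonium bromide positive control; AC50 via Hill fit.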

[20] = Cell Viability - LYMP2-026 (AID 989); also: potency is read from the fitted curve at half-maximal effect; nearly all actives have a fitted effect of over 50% in size
Method in brief: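 Cells are seeded at 2500 per well and held 5 hr at 37 C. Compounds are added in concentration series for 24 hr, then CellTiter-Glo reagent is applied and luminescence read.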

[21] = target: Glucocorticoid receptor (Homo sapiens) (UniProt P04150); test: qHTS assay for small molecule antagonists of glucocorticoid receptor signaling (AID 588533; active = well fitted inhibition curve with a large enough effect in the signal ratio, with a control signal flat, not every such curve was filed as active; the % refers to the signal ratio;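 also: cells stimulated with 2 nM dexamethasone as agonist; % is scaled to controls: 0 for no effect and ±100 for the full control effect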)
Method in brief: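 Antagonist-mode qHTS: compound titrations added to GRE-bla HeLa cells, then dexamethasone 2 nM final; 18 h, 37 C. CCF4 FRET fluorescence normalized to dexamethasone and DMSO; IC50 from Hill fit.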

[22] = target: Peroxisome proliferator-activated receptor delta (Homo sapiens) (UniProt Q03181); test: qHTS assay for small molecule agonists of peroxisome proliferator-activated receptor delta signaling (AID 588534; calls by dose curve;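 also: 0% = DMSO basal wells and 100% = positive control agonist at 10 µM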)
Method in brief: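 Agonist-mode qHTS; reporter cells, 5 hrs 37 C pre-incubation; compound titration, 18 hrs 37 C; CCF4 dye, 2 hrs RT; fluorescence read. EC50/efficacy via Hill fit.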

[23] = target: Voltage-gated inwardly rectifying potassium channel KCNH2 (Homo sapiens) (UniProt Q12809); test: qHTS Assay for Small Molecule Inhibitors of the Human hERG Channel Activity (AID 588834);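 also: potency is read from the fitted curve at half-maximal effect; lower thallium flux fluorescence means stronger hERG block; nearly all actives have a fitted effect of over 50% in size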
Method in brief: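 Step 1: BacMam hERG transduction of U2OS, 4 hrs RT. Step 2: overnight 37 °C, plate 2000 cells/well, 4 hr. Step 3: FluxOR load, compound 10 min, stimulate, read fluorescence.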

[24] = qHTS assay for small molecule agonists of the antioxidant response element (ARE) signaling pathway (AID 651741; active = well fitted activation curve with a large enough effect in the signal ratio; the % refers to the signal ratio; also: % of control where 0% means no effect)
Method in brief: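 Stably integrated ARE-beta-lactamase reporter HepG2 cells; 16 h compound incubation, 37 C; LiveBLAzer FRET substrate 2 h at room temperature; fluorescence intensity.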

[25] = qHTS assay for small molecule activators of the p53 signaling pathway (AID 651743; active = well fitted activation curve with a large enough effect in the signal ratio, not every such curve was filed as active; the % refers to the signal ratio; also: series mostly up to about 92 µM; % of control where 0% means no effect); conditions: HCT-116 p53RE-bla, beta-lactamase FRET ratio, 16 h; activation: active compounds read high
Method in brief: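 Following 16 hours of compound exposure at 37 C, HCT-116 cells bearing the p53RE-bla reporter were loaded with LiveBLAzer B/G FRET substrate for 2 hours at room temperature and fluorescence intensity was recorded.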

[26] = qHTS assay to identify small molecules that stimulate interleukin-8 (IL-8) secretion (AID 651758; active = well fitted activation curve with a large enough effect in the signal ratio; the % refers to the signal ratio; also: potency is read from the fitted curve at half-maximal effect)
Method in brief: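 Compounds are added to THP-1 cells (2000 per well) and left 16 hrs at 37 C. A labeled anti-IL-8 antibody pair is then added, and IL-8 secretion is measured by time-resolved FRET after 1-3 hrs at room temperature.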

[27] = target: Nuclear receptor ROR-gamma (Homo sapiens) (UniProt P51449); test: qHTS assay for small molecule antagonists of the retinoid-related orphan receptor gamma (ROR-gamma) signaling pathway (AID 651802)
Method in brief: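 Steps: cells dispensed; compound or DMSO transferred by pin tool; doxycycline added to induce the ROR response element-driven luciferase; plates held 16hr at 37C; ONE-Glo added and luminescence measured.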

[28] = qHTS assay for small molecule antagonists of the retinoid-related orphan receptor gamma (ROR-gamma) signaling pathway - cell viability counter screen (AID 720652; active = well fitted curve in the direction sought with a large enough effect in the repeat runs; an effect the other way counts as inactive or inconclusive;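 also: potency is read from the fitted curve at half-maximal effect; compound exposure lasted 16 hr before ATP read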)
Method in brief: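 Steps: seed CHO cells bearing TET-inducible ROR and ROR response element-luciferase; rest 5 hr at 37 C; add compound, then doxycycline; incubate 16 hr; add CellTiter-Glo and read luminescence as ATP-based viability.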

[29] = qHTS assay for small molecule agonists of the antioxidant response element (ARE) signaling pathway measured by Nrf2-dependant transcriptional activity - cell viability counter screen (AID 720653; active = well fitted curve in the direction sought with a large enough effect in the repeat runs; an effect the other way counts as inactive or inconclusive; also: potency is read from the fitted curve at half-maximal effect; as to max response: % is scaled to controls: 0 for no effect and ±100 for the full control effect); conditions: ARE-bla HepG2 viability, CellTiter-Glo ATP luminescence, 16 h; max response: active compounds read low
Method in brief: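 ARE-bla HepG2 cells treated with compounds for 16 h at 37C; this counter screen measures viability as intracellular ATP by CellTiter-Glo luminescence after 30 min at room temperature.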

Peroxisome proliferator-activated receptor delta (Homo sapiens), sequence (Q03181 whole entry, looked up): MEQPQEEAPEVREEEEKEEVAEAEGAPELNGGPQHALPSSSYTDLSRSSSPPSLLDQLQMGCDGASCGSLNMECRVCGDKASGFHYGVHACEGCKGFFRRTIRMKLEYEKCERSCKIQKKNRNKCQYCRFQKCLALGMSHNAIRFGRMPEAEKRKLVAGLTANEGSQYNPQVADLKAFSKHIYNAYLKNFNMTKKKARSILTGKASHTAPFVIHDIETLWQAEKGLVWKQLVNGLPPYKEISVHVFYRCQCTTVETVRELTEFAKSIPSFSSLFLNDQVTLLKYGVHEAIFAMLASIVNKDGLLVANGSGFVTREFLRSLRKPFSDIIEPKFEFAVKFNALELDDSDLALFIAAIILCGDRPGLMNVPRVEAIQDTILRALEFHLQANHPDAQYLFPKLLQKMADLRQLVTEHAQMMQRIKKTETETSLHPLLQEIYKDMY
Glucocorticoid receptor (Homo sapiens), sequence (P04150 whole entry, looked up): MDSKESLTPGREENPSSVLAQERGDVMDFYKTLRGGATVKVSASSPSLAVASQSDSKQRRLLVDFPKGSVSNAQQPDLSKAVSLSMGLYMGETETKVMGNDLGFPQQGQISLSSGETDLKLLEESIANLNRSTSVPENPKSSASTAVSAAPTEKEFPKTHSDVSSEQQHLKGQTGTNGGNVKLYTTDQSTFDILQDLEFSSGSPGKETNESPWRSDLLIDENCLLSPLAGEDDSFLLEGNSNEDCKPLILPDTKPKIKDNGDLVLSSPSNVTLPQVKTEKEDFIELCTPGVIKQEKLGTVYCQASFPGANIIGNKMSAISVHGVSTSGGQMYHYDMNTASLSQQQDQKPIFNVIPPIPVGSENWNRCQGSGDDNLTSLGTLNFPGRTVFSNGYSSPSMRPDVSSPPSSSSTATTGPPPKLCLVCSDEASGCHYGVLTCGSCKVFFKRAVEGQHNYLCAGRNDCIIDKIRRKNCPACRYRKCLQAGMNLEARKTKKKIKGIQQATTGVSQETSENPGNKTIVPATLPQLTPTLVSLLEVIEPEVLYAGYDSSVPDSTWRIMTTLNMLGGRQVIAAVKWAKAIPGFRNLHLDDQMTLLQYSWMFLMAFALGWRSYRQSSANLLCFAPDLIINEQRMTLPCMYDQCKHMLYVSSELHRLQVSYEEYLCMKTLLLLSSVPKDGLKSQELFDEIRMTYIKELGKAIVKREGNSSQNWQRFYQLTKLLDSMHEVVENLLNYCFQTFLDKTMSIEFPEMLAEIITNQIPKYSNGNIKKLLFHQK
Voltage-gated inwardly rectifying potassium channel KCNH2 (Homo sapiens), sequence (Q12809 whole entry, looked up): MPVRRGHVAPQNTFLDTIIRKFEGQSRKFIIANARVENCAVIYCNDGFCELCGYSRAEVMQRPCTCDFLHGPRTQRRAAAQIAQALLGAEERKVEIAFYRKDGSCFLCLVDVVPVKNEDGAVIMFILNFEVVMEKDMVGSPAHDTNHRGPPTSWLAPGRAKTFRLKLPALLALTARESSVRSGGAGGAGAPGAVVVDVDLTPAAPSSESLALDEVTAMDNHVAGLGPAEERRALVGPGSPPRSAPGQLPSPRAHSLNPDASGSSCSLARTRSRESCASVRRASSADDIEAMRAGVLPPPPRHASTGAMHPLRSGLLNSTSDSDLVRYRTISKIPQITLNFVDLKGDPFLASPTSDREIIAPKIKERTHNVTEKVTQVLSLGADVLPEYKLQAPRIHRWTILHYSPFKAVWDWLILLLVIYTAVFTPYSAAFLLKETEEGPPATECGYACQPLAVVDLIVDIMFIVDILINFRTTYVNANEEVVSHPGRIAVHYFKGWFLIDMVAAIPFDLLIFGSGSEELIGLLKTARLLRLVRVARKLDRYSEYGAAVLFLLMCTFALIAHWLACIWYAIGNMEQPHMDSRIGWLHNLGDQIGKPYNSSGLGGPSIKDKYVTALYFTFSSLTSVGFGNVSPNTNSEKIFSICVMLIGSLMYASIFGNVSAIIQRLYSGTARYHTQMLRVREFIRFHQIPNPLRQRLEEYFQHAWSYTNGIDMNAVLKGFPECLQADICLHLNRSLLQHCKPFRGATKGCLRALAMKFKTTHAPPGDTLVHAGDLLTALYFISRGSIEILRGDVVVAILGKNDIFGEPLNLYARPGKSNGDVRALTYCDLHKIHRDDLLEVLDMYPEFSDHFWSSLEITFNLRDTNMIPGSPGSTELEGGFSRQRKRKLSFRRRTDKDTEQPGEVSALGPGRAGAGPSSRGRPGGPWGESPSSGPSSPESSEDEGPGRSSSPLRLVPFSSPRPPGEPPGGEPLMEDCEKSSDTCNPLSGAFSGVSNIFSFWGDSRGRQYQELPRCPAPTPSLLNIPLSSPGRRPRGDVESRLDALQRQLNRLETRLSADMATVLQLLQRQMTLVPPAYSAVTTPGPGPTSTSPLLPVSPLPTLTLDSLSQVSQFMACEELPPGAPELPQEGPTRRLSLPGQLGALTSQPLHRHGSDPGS
Nuclear receptor ROR-gamma (Homo sapiens), sequence (P51449 whole entry, looked up): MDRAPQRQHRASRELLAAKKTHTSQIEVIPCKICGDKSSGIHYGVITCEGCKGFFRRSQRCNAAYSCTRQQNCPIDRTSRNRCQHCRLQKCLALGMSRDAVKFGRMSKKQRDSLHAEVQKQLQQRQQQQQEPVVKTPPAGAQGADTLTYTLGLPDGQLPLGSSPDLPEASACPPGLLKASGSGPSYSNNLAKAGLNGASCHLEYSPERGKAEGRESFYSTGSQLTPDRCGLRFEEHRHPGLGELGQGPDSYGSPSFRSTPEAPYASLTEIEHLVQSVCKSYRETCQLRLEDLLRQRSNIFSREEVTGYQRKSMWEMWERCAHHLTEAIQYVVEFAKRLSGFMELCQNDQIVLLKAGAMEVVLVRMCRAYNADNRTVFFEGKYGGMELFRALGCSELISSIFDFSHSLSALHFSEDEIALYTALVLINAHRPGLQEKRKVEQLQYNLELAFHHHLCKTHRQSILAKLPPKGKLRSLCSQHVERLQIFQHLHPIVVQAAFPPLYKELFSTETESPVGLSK

ClC1=C(Cl)C(Cl)(Cl)C(Cl)=C1Cl
active: Potency [1] 7.94 µM | Potency [2] 6.31 µM | Potency [3] 6.31 µM | Potency [4] 3.98 µM | Potency [5] 6.31 µM | Potency [6] 6.31 µM | Potency [7] 5.01 µM | Potency [8] 10 µM | Potency [9] 7.94 µM | Potency [10] 3.16 µM | Potency [11] 3.16 µM | Potency [12] 5.01 µM | Potency [13] 6.31 µM | Potency [14] 7.94 µM | Potency [15] 6.31 µM | Potency [16] 7.94 µM | Potency [17] 7.94 µM | Potency [18] 6.31 µM | Potency [19] 3.16 µM | Potency [20] 10 µM | Potency [23] 22.4 µM | Potency [26] 29.8 µM | Potency [27] 13.3 µM | Potency [28] 11.9 µM | Potency [29] 35.5 µM
inactive: Potency [21] | outcome [22] | Potency [24] | activation [25] 12.3% | max response [29] -1.05%

Source: PubChem BioAssay (NCATS)
